Source: PubChem BioAssay
CYP2C9 activ: human CYP2C9 activators, primary screen, biochemical, luminescence; activation factor at 5 µM; recombinant CYP2C9, luciferin-H conversion; stronger effect = higher value; factor 1 = untreated enzyme, 0 = blocked; Cytochrome P450 2C9 (Homo sapiens), P11712; 1.4% of 96,000 active;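 active means activation factor of 2 or more for CYP2C9 at a 5 µM dose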;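 further: 0 = sulfaphenazole-blocked wells and 1 = vehicle-only wells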
Target sequence (P11712 whole entry, looked up): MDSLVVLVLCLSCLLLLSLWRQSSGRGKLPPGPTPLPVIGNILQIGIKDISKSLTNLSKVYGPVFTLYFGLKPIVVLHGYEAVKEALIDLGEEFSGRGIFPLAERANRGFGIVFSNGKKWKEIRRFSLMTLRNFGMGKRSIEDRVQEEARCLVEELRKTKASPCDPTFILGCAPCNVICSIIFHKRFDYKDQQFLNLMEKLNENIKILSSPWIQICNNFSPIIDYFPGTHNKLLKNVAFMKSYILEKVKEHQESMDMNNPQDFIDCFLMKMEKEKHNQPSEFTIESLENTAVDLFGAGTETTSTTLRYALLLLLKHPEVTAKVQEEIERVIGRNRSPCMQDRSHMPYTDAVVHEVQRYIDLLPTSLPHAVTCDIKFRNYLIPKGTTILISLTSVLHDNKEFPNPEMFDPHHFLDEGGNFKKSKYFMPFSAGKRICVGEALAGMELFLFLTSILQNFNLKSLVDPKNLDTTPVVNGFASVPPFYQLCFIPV
CYP2C9 inh: blockers of cytochrome P450 2C9 activity – biochemical, luminescence, ADME assay, primary screen | P11712 | CYP2C9 Supersomes, luciferin-H conversion | inhibition, % at 5 µM | 20% of 96,000 active | AID 777, 2007;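 active means blocking of liver enzyme CYP2C9 beyond about 50% at 5 µM, limit read from the data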
PLAP activator: PLAP enzyme activators, biochemical, luminescence, HTS | AID 696, 2007 | activation fold at 20 µM | purified PLAP enzyme, luminescent substrate read-out; stronger effect = higher value | 1.2% of 96,000 active; in the data active means activation fold above about 2
CYP2C19 activ: human CYP2C19 activators, primary screen, biochemical, luminescence | Cytochrome P450 2C19 (Homo sapiens), P33261 | recombinant CYP2C19, luciferin-H EGE luminescence; stronger effect = higher value; 0 = fully inhibited enzyme, 1 = untreated enzyme | activation factor at 5 µM | 96,000 tested, under 10 active | AID 1025, 2008;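 active means activation factor of at least 2 at 5 µM in the primary screen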;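 further: 0 = wells with 2.5 mM tranylcypromine and 1 = vehicle-only wells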
CYP2C19 inhib: blockers of cytochrome P450 2C19 activity – biochemical, luminescence, ADME assay, primary screen; AID 778, 2007; 21% of 96,000 active; inhibition, % at 5 µM; P33261; CYP2C19 Supersomes, luciferin-H EGE luminescence, 30 min;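 active means CYP2C19 inhibition above a set limit at 5 µM in the primary screen, cut at about 50% in these data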;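 further: plate controls were negative control wells for no effect and 2.5 mM tranylcypromine positive control for full effect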
Numbers without * were called inactive. Hits are enriched below; roughly 31% of the tested compounds scored in any of these assays.

SMILES	CYP2C9 activ	CYP2C9 inh	PLAP activator	CYP2C19 activ	CYP2C19 inhib
O=C(Nc1nc2ccccc2[nH]1)C1CCCO1 (centres undefined)	0.8	19	2.5*	0.9	8
O=C(CSc1ncn[nH]1)Nc1ccccc1Sc1ccc(Cl)cc1	0.1	93*	1.6	0	98*
Cc1cc(C)nc(-n2nc(C)c(C3(O)C(=O)Nc4ccccc43)c2N)n1 (centres undefined)	1	-2	1.2	1.2	-18
O=C(O)COc1ccc(-c2nnn(Cc3ccccc3F)n2)cc1	1.1	-7	1.2	1.2	-19
COc1cc(NC(=O)c2cc3nc(-c4ccccc4)cc(-c4ccccc4)n3n2)cc(OC)c1OC	0.4	64*	0.9	0.7	33
O=C(NC12CC3CC(CC(C3)C1)C2)c1ccc(COc2ccc(Cl)cc2[N+](=O)[O-])o1	0.3	75*	1.2	0.6	41
NC(=O)SCC(=O)Nc1ccc(Cl)cc1	0.5	51*	1.2	0.6	36
CCOC(=O)N1CCN(C(=O)C(=O)Nc2ccc3nc4n(c(=O)c3c2)CCCCC4)CC1	0.5	52*	1.5	0.7	28
COC(=O)c1ccc(Oc2ccc(C(C)(C)C)cc2)c([N+](=O)[O-])c1	0.4	60*	0.9	0.6	38
CCCCN(N=Nc1nonc1OC)c1nonc1OC	0.3	73*	1.1	0.1	85*
COc1ccc2[nH]c(=O)c(NC(N)=S)nc2c1	0.8	17	0.9	0.7	34
COc1ccc(C2=CC(c3ccc(OC)c(OC)c3)n3nnnc3N2)c(OC)c1 (centres undefined)	0	97*	1.6	0.1	90*
CSCc1cc(N(C)C)nc(SCc2ccc(Cl)c(Cl)c2)n1	0.3	71*	1	0.3	72*
CCOC(=O)N1CCN(C(=O)c2ccc3c(=O)n(CCC4=CCCCC4)c(=O)[nH]c3c2)CC1	0.6	43	1.1	0.5	46
O=C(COc1ccc2c(c1)OCO2)NC12CC3CC(CC(C3)C1)C2	0.3	75*	1.1	0.1	94*
CCOC(=O)CCc1c(C)c2ccc(OCc3nn[nH]n3)cc2oc1=O	0.3	71*	1.2	0.6	38
CC1=CC(C)(C)Nc2ccc(OC(=O)c3cccnc3)cc21	0.6	41	1	0.3	71*
Cc1ccc2cc3cc(C(=O)NCCCN4CCCCCC4)oc3nc2c1	1	3	1.2	1	-2
C=COC(=O)CSc1snc(SCC(=O)OC)c1C#N	0.9	15	0.9	0.9	5
Clc1ccc2nc(SCc3nnc(-c4ccccc4)o3)[nH]c2c1	0.2	76*	1	0.1	86*
C=CCn1c(N)c(C(=O)NC2CCCCC2)sc1=S	0.6	36	0.9	0.7	35
Cc1cccc(OCC(=O)Nc2ccc(N3CCN(C(=O)c4ccco4)CC3)cc2)c1	0.6	44	1.1	0.3	66*
COc1ccc(F)cc1S(=O)(=O)N1CCN(Cc2ccc3c(c2)OCO3)CC1	0.7	28	1.2	0.4	56*
CCOc1ccccc1C(=O)n1nc2nc(C)cc(C)c2c1N	0.9	14	1	0.9	9
Cc1ccc(NC2=Nc3ccccc3CS2)cc1	0.9	13	1	0.5	51*
SMILES	CYP2C9 activ	CYP2C9 inh	PLAP activator	CYP2C19 activ	CYP2C19 inhib
COc1ccc(OC)c(NC(=O)Cn2cc(C#N)c3cc(Br)ccc32)c1	0	99*	0.9	0.1	93*
CC1(C)Cc2c(sc3c2c(=N)n(Cc2ccco2)c(=O)n3CC(=O)Nc2ccc(Cl)cc2)CO1	0.7	26	1.7	0.8	21
COc1ccc(CN(CCN2CCOCC2)C(=O)c2c(F)cccc2F)cc1OC	0.6	37	1.5	0.5	52*
O=C(NCc1ccoc1)c1ccc(NC(=O)c2ccccc2Cl)cc1	0.9	14	0.7	0.9	6
CCCN(CCC)CCNC(=O)C1c2ccccc2C(=O)N(CCOC)C1c1ccc(F)cc1 (centres undefined)	1.3	-33	1.9	1	1
[O-][n+]1c2ccc3nonc3c2nn1-c1ccccc1Cl	0.8	20	0.9	0.6	43
Cc1ccc(NC(=O)CSCC(=O)O)c(C)c1	1.1	-6	1.1	1.1	-11
Nc1ccc(C(O)(C(F)(F)F)C(F)(F)F)cc1	0.9	7	0.9	1	-4
